Source: PubChem BioAssay AID1851 (National Center for Advancing Translational Sciences (NCATS), 2009)
The campaign covered roughly 16,000 compounds. About 4,000 (25%) were called active. Roughly 26% stayed inconclusive and do not appear here. These entries were drawn from the full list. A number with no mark means an inactive call. The call rests on the fitted dose curve; in most records, active means well fitted curve in the direction sought with a large enough effect; inconclusive means small, poorly fitted or top-dose-only effect, or effect the other way; inactive means no such curve, though single readings can be large or run the other way.

What follows are compounds tested against Cytochrome P450 2C9 (Homo sapiens) (UniProt P11712) (assay: Cytochrome panel assay with activity outcomes). Conditions: recombinant CYP, pro-luciferin dealkylation, luminescence, p450-cyp2c9; series mostly up to 57.1 µM.
Sequence of Cytochrome P450 2C9 (Homo sapiens) (P11712 whole entry, looked up): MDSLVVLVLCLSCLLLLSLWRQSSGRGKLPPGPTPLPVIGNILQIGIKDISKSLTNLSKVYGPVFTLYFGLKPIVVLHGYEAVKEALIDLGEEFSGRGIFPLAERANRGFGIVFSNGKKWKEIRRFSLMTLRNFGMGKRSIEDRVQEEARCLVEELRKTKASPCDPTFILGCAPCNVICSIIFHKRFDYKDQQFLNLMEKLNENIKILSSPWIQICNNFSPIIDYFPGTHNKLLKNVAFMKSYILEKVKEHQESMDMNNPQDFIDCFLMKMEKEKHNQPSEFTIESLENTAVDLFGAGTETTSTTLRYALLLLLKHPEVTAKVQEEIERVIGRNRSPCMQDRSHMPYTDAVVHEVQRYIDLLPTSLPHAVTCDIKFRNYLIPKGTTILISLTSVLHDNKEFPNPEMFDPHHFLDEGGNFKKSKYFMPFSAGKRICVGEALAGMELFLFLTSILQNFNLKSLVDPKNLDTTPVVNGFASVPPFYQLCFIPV
On the % scale 0 is the no-effect control and ±100 the full control effect.

Row | SMILES | AC50 | activity, negative = inhibition
1 | O=C(Nc1ccccc1-c1nc2ccccc2[nH]1)c1ccc(S(=O)(=O)N2CCCCC2)cc1 | 2 µM (active) | 
2 | CC(C)(C)N1C(=O)[C@H]2[C@H]3[C@H](O)[C@H](O)C/C(=N/NC(=O)OCc4ccccc4)[C@H]3CC[C@@H]2C1=O |  | 16% [at 11.4 µM]
3 | NC1=C(O)C(=O)[C@H](c2c[nH]c3ccc(OCc4ccccc4)cc23)O1 |  | -27.4% [at 11.4 µM]
4 | CC(=O)OC[C@@H]1O[C@H](C/C=N\O[C@@H](C)CN2CCCc3nc(C)c(C)cc32)C=C[C@@H]1OC(C)=O |  | -0.762% [at 11.4 µM]
5 | O=C(COc1ccc(Br)cc1)Nc1ccc([N+](=O)[O-])cn1 | inactive | 
6 | Cc1ccc(C2CC2C(=O)NN)cc1 (centres undefined) | 14.1 µM (active) | 
7 | FC(F)(F)c1ccccc1-c1nc(NCCN2CCOCC2)c2ccccc2n1 |  | 12.6% [at 2.29 µM]
8 | Cc1c(Br)c([N+](=O)[O-])nn1CC(=O)NCc1ccccn1 | inactive | 
9 | CN(C)CCCO[C@H]1[C@@H]2OC(C)(C)O[C@@H]2O[C@@H]1[C@H](O)CO | inactive | 
10 | CC(C)CC(=O)N[C@H](C(=O)N[C@H](C(=O)N[C@@H](CC(C)C)[C@H](O)CC(=O)N[C@@H](C)C(=O)N[C@@H](CC(C)C)[C@H](O)CC(=O)O)C(C)C)C(C)C | inactive | 
11 | COc1ccc2[nH]c(=O)c(NC(N)=S)nc2c1 | inactive | 
12 | O[C@H](COc1ccccc1)CN1CCCCC1 |  | 9.06% [at 11.4 µM]
13 | COc1ccc(/C=N/NC(=O)c2ccn[nH]2)cc1COc1ccc(F)cc1 | 25.1 µM (active) | 
14 | CCOC(=O)CC(NC(=O)c1cccs1)c1ccc(OCC)cc1 (centres undefined) | 3.55 µM (active) | 
15 | Cc1noc(C)c1-c1ccc2ncnc(NCc3cccnc3)c2c1 |  | -6.6% [at 2.29 µM]
16 | O=C(Cc1cccc2ccccc12)N/N=C/c1ccc(Sc2nc3ccccc3s2)o1 | 0.282 µM (active) | 
17 | COc1ccccc1-c1ccc2ncnc(NCCNC(C)=O)c2c1 |  | -2.65% [at 2.29 µM]
18 | COc1ccc(OC(=O)c2ccncc2)cc1 | 4.47 µM (active) | 
19 | Cc1ccc(C(=O)Nc2cc(Cl)ccc2OC(=O)c2ccc(C)cc2)cc1 | 14.1 µM (active) | 
20 | O=c1c(-c2cc(F)cc(F)c2)nc2cncnc2n1Cc1ccccc1Cl | 3.98 µM (active) | 
21 | COC(=O)c1c(-c2ccccc2)csc1NC(=O)CSc1ncnc2sc(C)c(C)c12 | 1.26 µM (active) | 
22 | c1ccc(CNc2cc(-c3ccoc3)ncn2)cc1 |  | -12.4% [at 2.29 µM]

Row | SMILES | AC50 | activity, negative = inhibition
23 | CN(CC(=O)N1CCN(c2ccccc2)CC1)S(=O)(=O)c1cnc[nH]1 | 0.0708 µM (active) | 
24 | C[C@@H](C(=O)NCCc1c[nH]c2ccccc12)[C@H]1C[C@]1(C)[C@H](NC(=O)OCc1ccccc1)c1ccccc1 | 0.631 µM (active) | 
25 | O=C(O)[C@@H]1CCCN1Cc1ccc2c(c1)OCO2 |  | -5.38% [at 11.4 µM]
26 | O=C(Nc1ccc(F)cc1)c1ccc(-n2ccnc2)nc1 | 0.178 µM (active) | 
27 | C[N+]1(C)CCc2cc(O)c(O)cc2[C@H]1Cc1ccc(O)c(O)c1 |  | 6.54% [at 11.4 µM]
28 | O=C(O)C[C@H](Cc1ccccc1Cl)C(=O)O |  | 2.18% [at 11.4 µM]
29 | O=C(c1cnccn1)N1CCC2(CC1)CN(Cc1cc(C(F)(F)F)cc(C(F)(F)F)c1)C2 | inactive | 
30 | Cc1cc(NS(=O)(=O)c2ccc(NC(=O)CN3C(=O)c4ccccc4C3=O)cc2)nc(C)n1 | inactive | 
31 | CCOC(=O)C1=C(C)NC(C)=C(C(=O)OC)[C@H]1c1cccc([N+](=O)[O-])c1 | 0.158 µM (active) | 
32 | CS(=O)(=O)N1CCC[C@@]2(CCN(c3ccncc3)C2)C1 | inactive | 
33 | Cc1sc2nc(C3CC3)nc(SCC(=O)N3CC(=O)Nc4ccccc43)c2c1C | 1 µM (active) | 
34 | N[C@@H](C(=O)O)c1cc(O)ccc1Cl | inactive | 
35 | COc1ccc(-n2c(=O)c(-c3ccc(F)c(F)c3)nc3cncnc32)cc1 | inactive | 
36 | C=C1CCO[C@@]2([C@H](O)[C@@](C)(O)CO)NC(=O)[C@]1(O)NC2=O |  | 5.79% [at 11.4 µM]
37 | O=C(O)c1ccccc1C(=O)Nc1nccs1 | inactive | 
38 | CN1CC(c2ccccn2)C2(SC(=S)N(Cc3ccccc3)C2=O)C12C(=O)Nc1ccccc12 (centres undefined) | 4.47 µM (active) | 
39 | Cc1ccc(Cn2ccc(NC(=O)c3cc4nc(-c5ccco5)cc(C(F)(F)F)n4n3)n2)cc1 | inactive | 
40 | c1ccc2cc(NCNc3ccc4ccccc4c3)ccc2c1 | 3.98 µM (active) | 
41 | CCCCSc1ccc2nc(-c3ccc(C#N)cc3)cn2c1 | 3.55 µM (active) | 
42 | CN(c1ccc(C(=O)NC2CC3CCC2C3)cc1)S(C)(=O)=O (centres undefined) | inactive | 
43 | COC(=O)c1ccccc1NS(=O)(=O)c1ccc2c3c(cccc13)C(=O)N2 | 0.178 µM (active) | 
44 | COc1ccc(C(=O)c2ccccc2)c(O)c1 |  | -18.2% [at 25.6 µM]
